Screens from PubChem BioAssay.
Hits are enriched below; roughly 0.77% of the tested compounds scored in any of these assays.
Mtb betalactam: beta-lactam sensitization of Mtb H37Rv, H37Rv. M. tuberculosis H37Rv growth with meropenem, percent inhibition. inhibition, % at 25 µM. hit rate 0.27% among 330,000. AID 434955, 2010; call rule not given here;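 also: growth measured after seven days incubation then overnight dye step; 0% = bacteria only wells and 100% = bacteria with antibiotic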
RecA intein inh: Mtb RecA intein splicing inhibitors, primary screen, biochemical, fluorescence, HTS. cell-free RecA intein splicing. inhibition, % (test concentration not listed). hit rate 0.75% among 290,000. AID 2221, 2009; in the data active = inhibition above about 30%; inconclusive = no clear call, values can overlap the other calls;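 also: 0% = vehicle wells and 100% = reference inhibitor control wells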
Mtb hypoxia inh: PubChem AID 1159583; M. tuberculosis hypoxia-regulated fluorescent reporter, fluorescence; hit rate 0.1% among 300,000; fluorescence inhibition, % (no concentration beside the values); in the data active = fluorescence inhibition mostly above about 23%, no sharp cut-off; inactive = mostly below about 17%
Rv3671c inh: Rv3671c serine protease inhibitors, primary screen, biochemical, fluorescence polarization, M. tuberculosis H37Rv; P9WHR9; inhibition, % at 5.96 µM; hit rate 0.048% among 320,000; AID 2606, 2010; in the data active = inhibition above about 38%;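 also: extracellular domain of Rv3671c used as enzyme; 0% = enzyme with DMSO and 100% = no enzyme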
Mtb UGM inh: M. tuberculosis UGM enzyme inhibitors, primary screen, biochemical, fluorescence polarization, single point | UDP-galactopyranose mutase (Mycobacterium tuberculosis (strain ATCC 25618 / H37Rv)), … | purified UGM, fluorescence polarization probe displacement | inhibition, % at 10 µM | hit rate 0.06% among 320,000; in the data active = inhibition above about 10%, passing the limit was not always enough; inconclusive = no clear call, values can overlap the other calls
Target sequence (P9WIQ1 whole entry, looked up): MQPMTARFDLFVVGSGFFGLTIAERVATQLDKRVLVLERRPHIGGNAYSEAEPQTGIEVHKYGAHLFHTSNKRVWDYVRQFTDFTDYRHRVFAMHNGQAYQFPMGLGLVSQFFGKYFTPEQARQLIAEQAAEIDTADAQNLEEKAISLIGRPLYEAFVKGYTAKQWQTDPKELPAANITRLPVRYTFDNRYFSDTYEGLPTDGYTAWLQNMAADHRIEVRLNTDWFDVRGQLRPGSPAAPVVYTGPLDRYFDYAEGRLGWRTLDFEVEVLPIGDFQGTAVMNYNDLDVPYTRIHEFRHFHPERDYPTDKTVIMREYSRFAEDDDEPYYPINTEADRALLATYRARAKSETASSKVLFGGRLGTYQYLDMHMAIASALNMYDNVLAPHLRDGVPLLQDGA
* = called active by the depositor; ? = inconclusive; · = not tested or not shown.

SMILES	Mtb betalactam	RecA intein inh	Mtb hypoxia inh	Rv3671c inh	Mtb UGM inh
C=CCOC(=O)C1=CC(c2csc3ccccc23)CC(OCCCCO)O1 (configuration not stated)	·	·	19.4	·	·
Cc1cc2nc3c(=O)n(CCc4ccccc4)c(=O)[nH]c3nc2cc1N	-5.9	-349.9	-20.0	-8.8	17.1*
COc1ccc(OCC(=O)Nc2ccc(N3CCOCC3)c(Cl)c2)cc1	-3.5	·	·	0.6	1.5
N#C/C(=C\c1c(Cl)cccc1Cl)c1nn(-c2ccccc2)c(-n2cccc2)c1C#N	-10.8	25.3	4.1	-5.5	0.7
CCCCn1c(=O)[nH]c2nc3cc(N)ccc3nc2c1=O	-4.7	·	4.4	9.3	33.2*
O=C(C=Cc1ccccc1Cl)c1cccnc1	·	·	17.4	·	·
CC(CC(=O)Nc1ccccn1)=NNC(=O)c1ccc(C)cc1	·	·	4.3	·	·
COc1cc(C=C(c2nc3ccccc3s2)c2nc3ccccc3s2)ccc1O	6.5	51.2*	6.7	2.9	-0.6
Cc1ccc(C2=NN(C(=O)CCC(=O)O)C(c3cccs3)C2)cc1 (configuration not stated)	-1.1	0.4	4.7	6.4	-0.7
CCOC(=O)Cc1[nH]nc2c1C(c1ccsc1)C(C#N)=C(N)O2 (configuration not stated)	3.6	57.3*	16.8	3.7	0.3
Cc1ccc(Cl)c2c(N=Nc3ccccc3)c(O)[nH]c12	1.5	-3.5	1.3	·	11.2*
Nc1ccc(-c2c3ccc(=O)cc-3oc3cc(O)ccc23)cc1C(=O)O	3.7	-32.2	·	9.3	45.4*
CCOC(=O)c1c(C)[nH]c(C(=O)OCC(=O)Nc2sc(C(=O)N(C)C)c(C)c2C(=O)OCC)c1C	-0.2	-1.0	3.9	-12.3	0.0
Cc1ccc(NC2=C(N3CCOCC3)C(=O)c3ccccc3C2=O)cc1	5.3	41.0*	3.8	-139.8	0.7
CC[C@]12C(=O)N(C)CC(C3C(=O)N(C)C(=O)C31)N2C(=O)c1ccc(F)cc1 (some centres not stated)	·	·	-0.8	·	·
CC1=NCCc2c1[nH]c1cc(O)ccc21	0.3	·	-0.3	5.7	31.1*
Cc1cc(C(=O)OCC(=O)Nc2c(Cl)cccc2Cl)c(C)o1	-7.6	·	6.4	1.9	10.1*
COc1ccc(C2C3C=CCC[C@@]3(C)C(=O)N2Cc2ccccc2)cc1Cl (some centres not stated)	·	·	-10.4	·	·
O=c1cc(-c2c(F)c(F)c(F)c(F)c2F)oc2ccccc12	99.9	28.6	·	1.8	-3.1
COCC=CC1=CC2=CC(=O)C(C)(OC(=O)c3cnc4ccccc4n3)C(=O)C2=CN1c1ccc(OC)cc1 (configuration not stated)	·	·	-0.9	·	·
Cc1ccc(/C([O-])=C(/C(=S)NCc2ccco2)[n+]2ccccc2)cc1	-15.9	4.3	·	8.0	-1.3
CCC(C)C1C(C#N)=C(N)Oc2n[nH]c(-c3ccccc3)c21 (configuration not stated)	-4.2	4.8	-2.0	-8.3	2.6
Cc1cc(C)c(S(=O)(=O)Nc2ccc(O)cc2)cc1C	-5.5	-1.1	13.3	5.7	-1.3
Cc1cccc(NC2=C/C(=N/S(=O)(=O)c3cccs3)c3ccccc3C2=O)c1	3.7	·	·	-107.2	0.7
COc1cc(/C=C2/C(=O)N(c3ccc(Br)cc3)N=C2C)cc(OC)c1OC	·	62.9*	6.6	·	·
SMILES	Mtb betalactam	RecA intein inh	Mtb hypoxia inh	Rv3671c inh	Mtb UGM inh
COc1ccc(C2C=CCN(CC(C)C)CC(=O)N2Cc2ccc(F)cc2)cc1 (configuration not stated)	·	·	19.1	·	·
N#CC(=Cc1ccc(N2CCOCC2)o1)C(=O)N1CCOCC1	·	·	25.7	·	·
CC(C)(C)OC(=O)NC(Cc1ccccc1)C(=O)N1CCC(C(=O)O)CC1 (configuration not stated)	·	·	7.2	·	·
CC1CN(C(C)CO)C(=O)c2cccc(NC(=O)Nc3ccc(F)cc3)c2OC1CN(C)Cc1ccccc1 (configuration not stated)	·	·	3.9	·	·
O=C(CCl)Nc1cc(S(=O)(=O)N2CCCCCC2)ccc1Cl	93.3	66.7*	15.9	0.3	-0.5
c1ccc(CC2CNCCN2CCc2cccc3ccccc23)cc1 (configuration not stated)	·	·	12.6	·	·
CC1CCN(C(=O)C2CCN(c3ncnc4c3nc3n4CCCCC3)CC2)CC1	99.8	-6.0	28.4*	-4.2	3.4
COC(=O)C1=C(c2cc3ccccc3o2)CC2CCC1N2C(=O)NCCCOC(C)C (configuration not stated)	·	·	5.3	·	·
O=C(CNC(=O)c1[nH]cnc1C(=O)NC(Cc1ccccc1)C(=O)OCc1ccccc1)OCc1ccccc1 (configuration not stated)	·	·	20.1	·	·
COCc1[nH]nc2c1C(c1ccccc1F)C(C#N)=C(N)O2 (configuration not stated)	-1.8	35.0*	4.2	-10.4	2.8
CC(C)(C)OC(=O)CC1CC=CCC(CC(=O)N(CCO)Cc2ccccc2)C(=O)NC(c2ccccc2)COC1=O (configuration not stated)	·	·	0.3	·	·
CN(N=Nc1ccc([N+](=O)[O-])cc1)c1ccccc1	50.7	-1.3	·	-6.7	25.6*
CC(C)CCn1c(=O)c2ccccc2n2c(CCl)nnc12	92.6	·	36.1*	7.0	1.2
CC(=O)NC(Cc1ccccc1)C(=O)OCC(=O)c1ccccc1 (configuration not stated)	-3.3	-0.3	16.1	-2.0	12.7*
COc1cc(/C=C2\CC/C(=C\c3cc(OC)c(O)c(OC)c3)C2=O)cc(OC)c1O	12.8	·	-3.1	-29.0	17.3*
O=c1[nH]c(=S)[nH]c2nc(-c3ccccc3)cnc12	32.9	-4.3	3.7	-6.3	3.1
CCOC(=O)c1nn(-c2ccc(OC)cc2)c(=O)c2c(N)scc12	15.5	46.9*	17.7	-20.4	-0.6
CCCc1[nH]nc2c1C(C1CCCCC1)C(C#N)=C(N)O2 (configuration not stated)	-0.1	-5.2	15.6	2.3	0.4
CC(=O)c1ccc2c(c1)c(C#N)c1ccccc1[n+]2[O-]	·	-1.1	41.8*	·	·
O=[N+]([O-])c1cccc(CN2C[C@@]34C=CC(CC3S2(=O)=O)O4)c1 (some centres not stated)	·	·	3.1	·	·
